Experimental data reported in PubChem BioAssay AID504832 (National Center for Advancing Translational Sciences (NCATS), 2011).
Among all 310,000 compounds or so, about 18,000 (5.8%) were called active. Roughly 22% stayed inconclusive and do not appear here. Shown is part of a subset that was picked to be rich in actives. Entries that show only a call come without a potency. Values without a mark were called inactive. Calls follow the shape of the dose curve; as a rule, active = well fitted inhibition curve with a large enough effect; inconclusive = small, poorly fitted or top-dose-only effect, or another doubt; inactive = no such curve, though single readings can be large or run the other way.

Assay: Primary qHTS for delayed death inhibitors of the malarial parasite plastid, 48 hour incubation
Conditions: P. falciparum luciferase growth in erythrocytes; series mostly up to 28.7 µM
Method in brief: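 Firefly luciferase activity from engineered P. falciparum reports growth; inhibitors lower the luminescent signal. Cultures contained 2% hematocrit erythrocytes at 0.1% final parasitemia.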
Potency is read from the fitted curve at half-maximal effect.

Compound	Potency	activity change, negative = inhibition
COc1ccc(NC(=O)CCCNC(=O)Cn2cnc3sc4c(c3c2=O)CCCC4)cc1OC	inactive	
Cc1nc2ccc(C(=O)N/N=C/c3ccc(O)cc3)cc2[nH]1	inactive	
COc1cccc(-n2cc3c(c2-c2ccccc2)c(=O)n(C)c(=O)n3C)c1	5.22 µM (active)	
Cc1ccc(C)c(NS(=O)(=O)c2c(C)[nH]c(C)c2C(=O)N2CCCCC2)c1	inactive	
CCOC(=O)c1c(S(=O)(=O)Nc2cccc(Cl)c2)c(C)n(C)c1C	inactive	
Cc1ccc2c(c1)N(CC(=O)NCC1CCCO1)C(=O)CO2 (stereo unspecified)	inactive	
COc1ccc(/C=C2/C(=O)N(c3ccccc3)N=C2C)c(OC)c1	inactive	
Cc1cccc(OCC(=O)Nc2ccc(C(=O)O)cc2NC(=O)COc2cccc(C)c2)c1	inactive	
O=C(NC1CCCCC1)c1cc([N+](=O)[O-])ccc1N1CCOCC1	inactive	
COc1ccc(CCNC(=S)N2CCN(S(=O)(=O)c3ccc(F)cc3)CC2)cc1	2.62 µM (active)	
CCNC(=O)N1CCN(S(=O)(=O)c2ccc3c(c2)OCCCO3)CC1	inactive	
CCCCC(CC)CNCc1cccn1CCN1CCOCC1 (stereo unspecified)	11.7 µM (active)	
CCOC(=O)c1c(C)[nH]c(C(=O)OCC(=O)c2ccc(OC)cc2OC)c1C	inactive	
Cc1ccc(S(=O)(=O)N(CCCN(C)C)Cc2ccc3c(c2)OCO3)cc1	inactive	
CCCCCOc1ccc(/C=C/C(=O)NCCc2nc3ccccc3[nH]2)cc1OC	10.4 µM (active)	
O=C(COC(=O)c1ccc([N+](=O)[O-])cc1Cl)NC(=O)c1ccccc1	inactive	
Cc1cc(C)c2nc(-c3ccco3)cc(C(=O)O)c2c1	inactive	
CCOc1ccc(NC(=O)C2CCCN(C(=O)Nc3ccccc3)C2)cc1 (stereo unspecified)	inactive	
COc1ccc(/C=N/NC(=O)c2ccc(Cl)cc2)cc1COC(C)=O	inactive	
CC(NC(=O)CNC(=O)Cc1cccc2ccccc12)c1ccc(S(N)(=O)=O)cc1 (stereo unspecified)	inactive	
CC(NS(=O)(=O)c1ccc(Br)cc1)C(=O)NCC1CCCO1 (stereo unspecified)	inactive	
N#Cc1ccc(C(c2nnnn2CCc2ccccc2)N2CCCCCC2)cc1 (stereo unspecified)	1.65 µM (active)	

Compound	Potency	activity change, negative = inhibition
COc1ccc(CCNC(=O)CSc2nnc(-c3cccc(F)c3)o2)cc1OC	inactive	
COc1cccc(CN(C)CC(O)COC(c2ccccc2)c2ccccc2C)c1 (stereo unspecified)	8.28 µM (active)	
CC(C)(C)NC(=O)NCc1ccco1	inactive	
Cc1ccccc1N1CCN(C2CCCN(C(=O)c3cn4c(C)cccc4n3)C2)CC1 (stereo unspecified)	inactive	
C/C(=N\NC(=O)Cc1ccc(Cl)cc1)c1ccccn1	1.47 µM (active)	
Cc1[nH]n(C)c(=O)c1C(=O)c1c(-c2c(Cl)cccc2Cl)noc1C	inactive	
CSCc1cc(N(C)C)nc(SCc2ccc(Cl)cc2Cl)n1	13.1 µM (active)	
Cc1cc(NC(=O)CCC(=O)N(CC(=O)NC2CCCC2)c2ccc(F)cc2)no1	inactive	
COC(=O)C1(CCSC)NC(c2ccc(OC)cc2OC)C2C(=O)N(c3cccc(C(C)=O)c3)C(=O)C21 (stereo unspecified)	inactive	
CCc1ccc(NC(=O)Cn2nnc(C(=O)NCc3ccc(OC)cc3)c2N)cc1	inactive	
COc1ccc(C(=O)Cc2cnn(-c3ccccc3)c2)c(O)c1	inactive	
COc1ccc2cc(S(=O)(=O)Nc3ccccn3)ccc2c1	inactive	
Clc1ccc(C(Cn2ccnc2)OCc2ccsc2Cl)c(Cl)c1 (stereo unspecified)	4.26 µM (active)	
CC1CCc2sc(C(=O)N/N=C/C3CCCCC3)cc2C1 (stereo unspecified)	inactive	
O=C(NCCS(=O)(=O)NCc1ccc(F)cc1)c1ccccc1	inactive	
CNS(=O)(=O)c1ccc(C(=O)NCC(=O)NCCc2ccc3c(c2)OCCO3)cc1	inactive	
Cc1cc(CNC(=O)c2cccc([N+](=O)[O-])c2)c2ccccc2n1	inactive	
O=C1NCCn2nc3ccccc3c21	inactive	
CCN(CC)CCNCc1ccc(OCc2ccc(Cl)nc2)c(OC)c1	10.4 µM (active)	
CC1CCN(C(=O)CCc2nnc3ccc(NCc4ccco4)nn23)CC1	inactive	
COc1ccc(CNS(=O)(=O)c2ccc(-c3cnc(C4CC4)o3)cc2)cc1	inactive	
CCCNC(=O)CSc1nc(Cc2ccccc2)nc2ccccc12	inactive	

Compound	Potency	activity change, negative = inhibition
O=C(Cc1ccc(Br)cc1)NCCN1CCOCC1		5.97% [at 0.00184 µM]
CCOc1cccc(SCc2noc(C(=O)NC(C)C)c2C(=O)O)c1	inactive	
COC(=O)c1cc(NS(=O)(=O)c2ccc3c(c2)c(=O)n(C)c(=O)n3C)cc(C(=O)OC)c1	inactive	
COc1ccc(CN2CCC(n3nccc3NC(=O)CCCc3ccccc3)CC2)cc1C	inactive	
COc1ccc(C2=NN(C(=O)CSc3nnnn3C)C(c3ccco3)C2)cc1 (stereo unspecified)	inactive	
O=C(NCc1ccc(Cl)cc1)C1CCN(S(=O)(=O)c2cccs2)CC1	inactive	
COc1ccccc1NC(=O)COC(=O)c1ccccc1SCC(=O)N1CCCC1	inactive	
Cc1ccc2nc(NC3=NCN(CCc4ccccc4)CN3)nc(C)c2c1	inactive	
Cc1cc(S(=O)(=O)NC2CCCC2)ccc1-n1cnnn1	inactive	
CCc1ccc(NC(=O)Cn2ncn3c(cc4ccccc43)c2=O)cc1	inactive	
CCc1ccccc1NC(=S)Nc1cc(OC)c(NC(=O)C(C)C)cc1OC	inactive	
CCN(C(=O)CSc1nnc(-c2ccncc2)o1)c1ccccc1	inactive	
Cc1cccc(NC(=S)NC(=O)c2ccc(Br)o2)c1	inactive	
CCCCN(C)CCC(=O)Nc1ccc(Cl)cc1	inactive	
Cc1ccc(CSCC2Nc3ccc(C(=O)N4CCN(c5ccc(F)cc5)CC4)cc3NC2=O)cc1 (stereo unspecified)	inactive	
Cn1c(CCN2CCCCCC2)nc2cc(NC(=O)Nc3ccccc3)ccc21	3.29 µM (active)	
O=C(N/N=C/c1cccc(O)c1)c1cc2c(ccc3ccccc32)o1	inactive	
N#C/C(=C\c1ccc(-c2cccc([N+](=O)[O-])c2)o1)C(=O)NCCN1CCOCC1	10.4 µM (active)	
Cc1ccc(Nc2ncnc3c2cnn3C)c(C)c1	inactive	
CC(C)C(=O)Nc1oc(-c2ccccc2)cc1C#N	1.85 µM (active)	
COc1ccc(C(=O)C2CCCN(S(=O)(=O)c3cccc(C)c3)C2)c(C)c1 (stereo unspecified)	inactive	
C[C@@H]1NC(=O)[C@@]2(C)[C@@H](c3ccccc3)[C@H]3COc4ccccc4[C@@H]3N2C1=O	inactive	
